Screening results as filed in PubChem BioAssay.
CSC inhib = cancer stem cell inhibition. cancer stem cell-like cells viability, luminescence. inhibition, % at 7.5 µM. 300,000 compounds, 1.1% hits; in the data active means inhibition above about 75%; tested in HMLE shEcad cells
Mdm2 MdmX PPI = disrupts the human Mdm2-MdmX interaction | inhibition, % at 8 µM | SaOS-2 split-luciferase Mdm2/MdmX complementation, luminescence | O15151+Q00987 | 330,000 compounds, 3% hits;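 active means inhibition of at least 50% at 8 µM in the primary screen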
Target sequence (O15151 whole entry, looked up): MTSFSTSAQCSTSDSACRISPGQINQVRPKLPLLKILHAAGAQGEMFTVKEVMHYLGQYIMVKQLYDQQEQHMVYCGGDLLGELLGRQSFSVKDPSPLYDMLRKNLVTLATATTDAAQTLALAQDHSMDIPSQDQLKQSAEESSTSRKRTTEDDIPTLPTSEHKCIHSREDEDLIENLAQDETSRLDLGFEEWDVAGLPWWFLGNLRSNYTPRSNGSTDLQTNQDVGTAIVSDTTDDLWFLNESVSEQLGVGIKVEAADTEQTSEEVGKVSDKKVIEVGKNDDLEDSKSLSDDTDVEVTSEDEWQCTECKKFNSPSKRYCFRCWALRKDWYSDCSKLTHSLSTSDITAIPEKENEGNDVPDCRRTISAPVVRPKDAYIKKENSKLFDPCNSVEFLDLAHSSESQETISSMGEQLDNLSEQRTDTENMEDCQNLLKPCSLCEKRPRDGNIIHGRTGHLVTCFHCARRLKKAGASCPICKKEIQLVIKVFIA
Target sequence (Q00987 whole entry, looked up): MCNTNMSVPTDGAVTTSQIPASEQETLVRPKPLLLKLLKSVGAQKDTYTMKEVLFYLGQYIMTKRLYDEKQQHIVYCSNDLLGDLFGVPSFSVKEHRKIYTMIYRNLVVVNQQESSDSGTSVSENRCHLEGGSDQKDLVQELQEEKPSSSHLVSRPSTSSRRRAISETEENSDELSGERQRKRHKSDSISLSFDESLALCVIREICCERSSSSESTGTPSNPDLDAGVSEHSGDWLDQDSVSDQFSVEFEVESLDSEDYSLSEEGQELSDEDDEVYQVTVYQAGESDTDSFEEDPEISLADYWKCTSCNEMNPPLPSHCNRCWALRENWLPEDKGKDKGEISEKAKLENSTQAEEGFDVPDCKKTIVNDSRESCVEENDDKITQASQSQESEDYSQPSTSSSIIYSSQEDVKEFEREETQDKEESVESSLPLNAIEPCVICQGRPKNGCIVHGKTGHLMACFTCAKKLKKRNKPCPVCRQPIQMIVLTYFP
NR3A LBD binder = NR3A (human) ligand-binding domain modulation. Tm shift relative to glycine control, % at 25 µM. NR3A LBD differential scanning fluorimetry, Tm shift; 0% = protein alone, 100% = glycine-bound protein. AID 1259313. 340,000 compounds, 2.5% hits;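 active means melting temperature shift of at least 10% of the positive control shift, at one fixed dose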
MPTP block = inhibitors of mitochondrial permeability transition pore; inhibition, % at 10 µM; isolated mouse mitochondria, Ca2+ swelling absorbance, 30 min; AID 602449; 360,000 compounds, 1.4% hits;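 active means inhibition of 50% or more, scaled per plate between neutral and stimulator controls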;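 further: 0% = DMSO wells given calcium and 100% = 1 mM EGTA wells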
SKKanGAS inh = blocks kanamycin growth of S. pyogenes SKKanGAS strain. BacTiter-Glo, 6 h. inhibition, % at 7.5 µM. 300,000 compounds, 1.3% hits. AID 1662;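 active means mean replicate score, as percent of positive control median, at least 50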;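 further: strain carries kanamycin resistance gene driven by streptokinase promoter and grows in 40 µg/ml kanamycin; loss of luminescence reflects streptokinase promoter inhibition or plain growth inhibition; 0% = median of DMSO wells and 100% = positive control at its reference dose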
Beta apoptosis = beta cell apoptosis inhibition; INS-1E cytokine-induced death, ATP luminescence, 48 h; percent of positive-control rescue, neutral wells zero; protection from apoptosis, % (no concentration beside the values); 300,000 compounds, 0.8% hits;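 active means Every replicate reaches about 75%, or at least half do and their mean reaches it too, limit read from the data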;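 further: 0% = cytokine-treated negative control wells and 100% = positive control rescue; higher means more ATP so stronger rescue from cytokine killing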
MPTP counter = Rhodamine 123 counter-screen of mitochondrial pore hits. shares compounds with MPTP block. inhibition, % at 10 µM. AID 624504. 5,000 compounds, 78% hits. isolated mitochondria, membrane potential, Rhodamine 123 fluorescence; in the data active means inhibition above about 22%;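 further: 0% = DMSO vehicle and 100% = positive control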
MPTP swell DR = MPTP inhibition, dose response swelling confirmation; isolated mitochondria swelling, absorbance; shares compounds with MPTP block; 780 compounds, 58% hits; AID 651561; IC50, µM; in the data active means IC50 below about 20 µM
MPTP cs DR = MPTP inhibitor counter-screen activity, dose response; shares compounds with MPTP block; isolated mitochondria counterscreen, fluorescence read-out; IC50, µM; 780 compounds, 49% hits; AID 651564; in the data active means IC50 below about 80 µM
The depositor's hits bear a star; i = inactive; ? = inconclusive; . = no result given. Hits are enriched below; roughly 6.9% of the tested compounds scored in any of these assays.

SMILES	CSC inhib	Mdm2 MdmX PPI	NR3A LBD binder	MPTP block	SKKanGAS inh	Beta apoptosis	MPTP counter	others
Cc1nc(Nc2ccccc2)[nH]c(=O)c1CCC(C)C	13	10	-6	57*	6	10	58*
O=C(CCCc1c[nH]c2ccccc12)NCC1COc2ccccc2O1 (centres undefined)	16	24	-1	-2	14	-18	.
N/C(=N\OC(=O)c1ccc(Br)cc1)c1ccccc1	1	-115	-5	0	6	8	.
CC1(C)CC(=O)C2=C(C1)N1C(=C(C#N)C2c2ccccc2Cl)N=C(N)c2ccccc21 (centres undefined)	1	43	-12	-1	4	9	.
Cc1ccc(Nc2nc(N)nc(COC(=O)C3=COCCO3)n2)cc1	8	-58	2	0	.	1	.
COc1ccccc1CNc1ncnc2sccc12	10	9	-1	52*	-5	97*	76*
S=C(NCCC1=CCCCC1)Nc1ccc(Cl)cc1	10	8	-14	91*	1	3	90*
O=C1CSc2ccc(C(=O)Nc3cccc(S(=O)(=O)Nc4ccc(Br)cc4)c3)cc2N1	87*	28	28*	89*	73*	41	71*
Cc1cc(C(=O)CSc2n[nH]c(N)n2)c(C)n1-c1cc(F)ccc1F	24	-41	-3	59*	5	-6	3	MPTP cs DR=>80
CCOC(=O)c1ccc(Nc2nnc(C(C)(C)C)c(=O)[nH]2)cc1	8	7	-6	93*	-1	21	83*
Brc1ccc([C@H]2C=C[C@H]3CCCN4CC[C@H]2[C@@H]3[C@]42CO2)cc1	.	.	.	-1	.	.	.
CC(O)(CS(=O)(=O)Cc1ccc(Cl)cc1)C(=O)Nc1cccc(C(F)(F)F)c1 (centres undefined)	16	-29	-3	2	-3	-11	.
COc1ccccc1-c1cnc(C(O)c2ccc(Cl)c(Cl)c2)[nH]1 (centres undefined)	.	.	.	4	.	.	.
CCCc1ccc(OCC(O)CN2CCN(c3ccccn3)CC2)cc1 (centres undefined)	24	9	0	1	5	.	.
O=C(CN(C(=O)c1ccccc1Cl)C1CCCCC1)Nc1ccc(Cl)c([N+](=O)[O-])c1	28	21	4	88*	3	15	80*
O=C(NCC(c1cccs1)N1CCOCC1)c1ccccc1NS(=O)(=O)c1ccc(Cl)c([N+](=O)[O-])c1 (centres undefined)	10	5	5	80*	1	14	77*
O=C(Nc1ccc(F)cc1)Oc1ccccc1N1CCOCC1	-7	-11	2	7	30	-2	.
CCn1c(COc2ccc3c(c2)OCO3)nnc1SCC(=O)c1ccc(Cl)cc1	8	13	3	58*	1	5	79*
COc1ccc(Br)cc1S(=O)(=O)Nc1ncn[nH]1	-3	8	-1	1	?	4	.
COc1ccc(NS(=O)(=O)c2ccc(NC(=O)c3ccc(N(C)S(C)(=O)=O)cc3)cc2)c(OC)c1	-3	-22	-3	11	-4	-3	.
Cc1ccc(NC(=O)C2CC(=O)N(Cc3ccco3)C2)cc1 (centres undefined)	-10	19	3	2	-1	-4	.
Clc1ccc(C(c2ccccc2Cl)C(Cl)Cl)cc1 (centres undefined)	98*	35	-2	61*	.	.	-5	MPTP swell DR=i;MPTP cs DR=>80
CCOc1ccc2nc(NC(=O)CSc3cn[nH]n3)sc2c1	11	-56	0	-1	-10	-2	.
CN(C)S(=O)(=O)c1cc(NC(=O)COC(=O)CC2Sc3ccccc3NC2=O)ccc1Cl (centres undefined)	9	5	-3	1	.	-5	.
O=C(c1ccc(-c2ccccc2)cc1)N1CCN(c2nc3ccccc3o2)CC1	.	.	-3	4	.	.	.
SMILES	CSC inhib	Mdm2 MdmX PPI	NR3A LBD binder	MPTP block	SKKanGAS inh	Beta apoptosis	MPTP counter	others
CCCCC(=O)NC(=S)NNC(=O)c1ccc(Cl)cc1Cl	.	.	1	51*	90*	.	-13	MPTP swell DR=15*;MPTP cs DR=>80
OC(C1=CC(=Cc2ccncc2)c2ccccc21)c1ccncc1 (centres undefined)	.	.	4	3	.	.	.
Cc1cc(C)n2c(NC3CCCC3)c(-c3ccc(F)cc3)nc2n1	.	.	.	0	.	.	.
Cc1ccc(C(C)NC(=S)NC2CCCCC2)cc1C (centres undefined)	-18	7	.	1	3	18	.
CCN(CC)CCCNC(=O)CSc1nc(-c2ccc(F)cc2)cc(C(F)(F)F)n1	44	9	2	1	-7	1	.
FC(F)Oc1ccc(NC(=S)NCC2COc3ccccc3O2)cc1 (centres undefined)	14	17	0	85*	5	-7	98*
CC(=O)Nc1ccc(NC(=O)c2ccccc2N(C)S(=O)(=O)c2ccccc2)cc1	-6	16	-2	-1	-3	-9	.
O=C(C1CCC(=O)N(C2CC2)C1)N1CCC(Oc2ccccc2F)CC1 (centres undefined)	-6	2	0	-1	38	.	.
O=C1NC(=S)SC1=Cc1ccccc1Br	.	.	-2	94*	.	.	74*
Cc1noc(NS(=O)(=O)c2ccc(NC(=O)Nc3ccc(Cl)c(Cl)c3)cc2)c1C	46	6	36*	84*	28	-2	75*
COc1ccc(NC(C)=O)cc1S(=O)(=O)N1CCN(Cc2cccs2)CC1	-10	22	1	0	.	-5	.
O=C(CCc1ccccc1)Nc1cc(C(F)(F)F)ccc1Cl	-1	18	-2	0	1	7	.
Cc1cc(C)nc(SCC(=O)Nc2ccc(N3CCOCC3)c(Cl)c2)n1	-8	19	-7	61*	.	.	78*
CCOC(=O)c1cnc2ccc(OCC)cc2c1NCc1ccccc1OC	76*	42	20*	85*	-2	23	99*
O=C(NCc1ccncc1)c1csc([C@@H]2O[C@H](CO)[C@@H](O)[C@H]2O)n1	.	.	.	-2	.	.	.
Cc1ccc(-n2ncc3c(SCc4cccnc4)ncnc32)c(C)c1	.	.	0	88*	2	.	82*
CCc1ccccc1NC(=O)c1cc(-c2cccc(O)c2)on1	6	-7	-7	102*	-8	-2	6	MPTP swell DR=2.1*;MPTP cs DR=>80
O=C(NCCCl)Nc1cc([N+](=O)[O-])ccc1Cl	-30	17	-1	1	-8	-3	.
Cc1oc(-c2ccc(Cl)cc2)nc1CS(=O)CC(=O)NCCCN1CCN(Cc2ccccc2)CC1 (centres undefined)	-15	28	-3	63*	2	51	53*
